# Measurements published in PubChem BioAssay AID720553 (National Center for Advancing Translational Sciences (NCATS), 2013).
# Out of some 340,000 compounds screened, about 3,300 (0.97%) were called active.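 The calls were made as follows: active = maximum activity change below -70%; inconclusive = maximum activity change from -70% to -50%; inactive = maximum activity change above -50%.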 Many of the other results were omitted from the sample, so actives are more common in it than they were.
# Tested on: Potassium voltage-gated channel subfamily H member 2, brain isoform KCNH2 3.1 (human)
# Experiment: qHTS for Inhibitors of KCHN2 3.1: Mutant qHTS
# Conditions: U2OS KCNH2 3.1, thallium flux FluxOr; hits give low values
# Procedure, shortened: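 Virally transduced U2OS (3.1 isoform, 4 h infection in dark at RT) → overnight 37 C → FluxOr + Red40 in HBSS/HEPES, 45 min → stimulation buffer, 2 min kinetic read → rate constant vs DMSO controls.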
# % is scaled to controls: 0 for no effect and ±100 for the full control effect.
row,SMILES,activity change
1,Cc1cc2oc(=O)cc(CN(C)Cc3ccc(OC(F)F)cc3)c2cc1Cl,-76% (active)
2,O=C(O)c1c(NC(=O)N2CCCC2)sc2c1CCCC2,-0.215% (inactive)
3,CC(C)c1cc(C(=O)NC2CCCCCC2)c2ccccc2n1,2.17% (inactive)
4,O=C(Nc1nnc(-c2ccccc2)o1)c1cc(-c2cccs2)nc2ccccc12,-3.38% (inactive)
5,CCn1c(CNS(=O)(=O)c2ccc(Cl)cc2)n[nH]c1=S,-7.51% (inactive)
6,CCCCN1C(N)=NC[C@@H]1Cc1ccccc1,12.8% (inactive)
7,CN1CCN(C2Cc3ccc(Cl)cc3Sc3ccc(F)cc32)CC1 (centres undefined),-75.9% (active)
8,CC(C)c1ccc(-c2noc(C3CCCN(S(C)(=O)=O)C3)n2)cc1 (centres undefined),-21.4% (inactive)
9,N#Cc1ccc(CN2CCN(CC(=O)Nc3ccccc3C(=O)NC3CC3)CC2)cc1,-103% (active)
10,C=CCOc1ccccc1CNn1c(C)n[nH]c1=S,3.24% (inactive)
11,CCOc1ccc(Br)cc1S(=O)(=O)N1CCC(C(=O)O)CC1,-119% (active)
12,Cc1cccc(C(=O)C(O)(c2ccccc2)C2CCCCC2=O)c1 (centres undefined),-14.9% (inactive)
13,CSc1ncnc2c1ncn2CCCNCc1cccs1,3.07% (inactive)
14,Cc1ccc(S(=O)(=O)NN=C2CC(C)(C)CC(=O)C2(C)C)cc1,-9.11% (inactive)
15,CCN(CC)C(=O)C1=C(C)N(Cc2ccc(C(C)(C)C)cc2)C(=O)C(CC(=O)NCc2cccc3ccccc23)C1 (centres undefined),-13.1% (inactive)
16,O=C1c2cccc3cccc(c23)C(=O)N1CCCCCc1n[nH]c(=S)o1,-159% (active)
17,COc1ccc(C(=O)OCC(=O)Nc2cc(C)on2)cc1F,-0.754% (inactive)
18,C[C@H]1CN([C@@H](C)CO)C(=O)c2cc(Br)cnc2O[C@H]1CN(C)S(=O)(=O)c1cccs1,-4.3% (inactive)
19,Cc1ccc(C(=O)N[C@H](C(=O)N2CCN(c3ncccn3)CC2)C(C)C)cc1,5.87% (inactive)
20,CCOc1ccc(-c2nc(N)ncc2-c2ccccc2OC)c(O)c1,-18.2% (inactive)
21,CCC(C)NC(=O)c1ccc(N2CCC3(CC2)OCCO3)c([N+](=O)[O-])c1 (centres undefined),15.4% (inactive)
22,CCOc1ccc(CN2CCN(CCCc3ccccc3)C(CCO)C2)cc1 (centres undefined),-77.7% (active)
23,O=S(=O)(c1cccs1)N1CCN(Cc2ccccc2)CC1,-4.85% (inactive)
24,CN1CCn2cnc(C(=O)NCC(=O)OC(C)(C)C)c2C1=O,8.04% (inactive)
25,CC(=O)Nc1ccc(OCC(O)CN2CCN(c3ccccc3Cl)CC2)cc1 (centres undefined),-1.41% (inactive)
26,Cc1cccn2c(CNCC(C)Oc3cccnc3)c(C(=O)N3CCOCC3)nc12 (centres undefined),1.22% (inactive)
27,O=C(CSc1ncn[nH]1)Nc1nc2c(F)c(F)c(F)cc2s1,-9.38% (inactive)

row,SMILES,activity change
1,C[C@@H]1CN([C@H](C)CO)C(=O)CCCn2cc(nn2)CO[C@H]1CN(C)S(C)(=O)=O,21.6% (inactive)
2,COc1cc(C=NC2CCCCC2)ccc1O,-7.89% (inactive)
3,COc1ccc(OC)c(C(=O)NC2CCCc3c2cnn3-c2cc(C)cc(C)c2)c1 (centres undefined),-6.38% (inactive)
4,COc1ccc(CCNC(=O)COC(=O)C2CC2C)cc1 (centres undefined),5.06% (inactive)
5,O=C(NCCN1CCOCC1)/C(=C/c1ccc(F)cc1)NC(=O)c1ccccc1,-9.2% (inactive)
6,C[C@@H]1Cn2cnc(C(=O)Nc3ccc(CNC(=O)OC(C)(C)C)cc3)c2C(=O)N1,-19.4% (inactive)
7,C[C@H](NC(=O)c1nc[nH]c1C(=O)NCC(=O)OC(C)(C)C)C(=O)OCc1ccccc1,-109% (active)
8,CCOC(=O)CSc1nc(N2CCOCC2)c2c(c1C#N)CC(C(C)C)OC2 (centres undefined),9.26% (inactive)
9,COc1ccc(S(=O)(=O)NCC(c2ccc(C)cc2)N2CCN(C)CC2)cc1OC (centres undefined),-2.06% (inactive)
10,O=C(c1ccc(OC2CCN(Cc3ccccn3)CC2)cc1)N1CCCCCC1,10% (inactive)
11,NC1=NC[C@@H](Cc2ccc(O)cc2)N1CC1CCCCC1,19% (inactive)
12,C=C(C)COc1ccc(-c2nc(N)ncc2-c2ccccc2OC)c(O)c1,-6.62% (inactive)
13,NS(=O)(=O)c1ccc(-c2ccc(/C=C3\SC(=O)NC3=O)o2)cc1,14.4% (inactive)
14,Cc1noc(C)c1COc1cccc(C(=O)Nc2cccnc2)c1,5.81% (inactive)
15,COc1ccc(NC(=O)CCCOc2ccc(C(C)=O)cc2)cc1S(=O)(=O)N1CCCCC1,6.94% (inactive)
16,Cc1csc(=O)n1CCC(=O)OCC(=O)Nc1ccc(N2CCOCC2)cc1,26.4% (inactive)
17,CCOC(=O)N1CCN(CCC(=O)Nc2ccccc2)CC1,12.9% (inactive)
18,CC1=C(C(=O)N2CCOCC2)CC(CC(=O)NCCN2CCOCC2)C(=O)N1CCC1=CCCCC1 (centres undefined),16% (inactive)
19,O=C1CC[C@@H](C(=O)N2CSC[C@@H]2C(=O)Nc2ccc(C(F)(F)F)cc2)N1,0.48% (inactive)
20,CC(=NNC(N)=O)C1CC2CCC1CC2 (centres undefined),0.306% (inactive)
21,Cc1ccc(C)c(NC(=O)c2ccc3nccnc3c2)c1,5.85% (inactive)
22,Cc1ccc(C(CNC(=O)Nc2ccccc2)N2CCN(C)CC2)cc1 (centres undefined),-194% (active)
23,Cc1nc(N2CCN(c3ccccn3)CC2)c2c(C)c(C(=O)Nc3ccc(F)c(Cl)c3)sc2n1,-77.6% (active)
24,CCN(C(=O)COC(=O)Cc1c(F)cccc1Cl)c1c(N)n(Cc2ccccc2)c(=O)[nH]c1=O,-102% (active)
25,C[C@@H]1CN([C@@H](C)CO)C(=O)CCCn2nncc2CO[C@H]1CN(C)C(=O)Nc1ccc(C(F)(F)F)cc1,-12.6% (inactive)
26,COc1ccc(C(=O)Nc2sc(C)c(C)c2CN2CCOCC2)cc1,0.971% (inactive)
27,C=CCn1c(SCC(=O)NC)nnc1C12CC3CC(CC(C3)C1)C2,-75% (active)
